Source: PubChem BioAssay AID493012 (Sanford-Burnham Center for Chemical Genomics, 2011)
Screen size: about 330,000 compounds; about 930 (0.28%) were called active. This is one part of a sample in which actives are shown more often than they occur.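 Rule for the calls: active = inhibition of at least 40% at 20 µM, with no more than 30% in the related APOBEC3A deaminase screen; inactive = the rest.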

Each molecule was assayed against DNA dC->dU-editing enzyme APOBEC-3G (Homo sapiens) (UniProt Q9HC16) (assay: APOBEC3G DNA deaminase inhibitors, primary screen, biochemical, fluorescence, single-stranded DNA substrate, uHTS (AID 493012;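 note: plate controls were DMSO wells with A3G for no effect and wells lacking A3G enzyme for full effect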)). Settings: recombinant A3G, ssDNA deamination FAM/TAMRA fluorescence; at 20 µM; hits give high values.
DNA dC->dU-editing enzyme APOBEC-3G (Homo sapiens), sequence (Q9HC16 whole entry, looked up): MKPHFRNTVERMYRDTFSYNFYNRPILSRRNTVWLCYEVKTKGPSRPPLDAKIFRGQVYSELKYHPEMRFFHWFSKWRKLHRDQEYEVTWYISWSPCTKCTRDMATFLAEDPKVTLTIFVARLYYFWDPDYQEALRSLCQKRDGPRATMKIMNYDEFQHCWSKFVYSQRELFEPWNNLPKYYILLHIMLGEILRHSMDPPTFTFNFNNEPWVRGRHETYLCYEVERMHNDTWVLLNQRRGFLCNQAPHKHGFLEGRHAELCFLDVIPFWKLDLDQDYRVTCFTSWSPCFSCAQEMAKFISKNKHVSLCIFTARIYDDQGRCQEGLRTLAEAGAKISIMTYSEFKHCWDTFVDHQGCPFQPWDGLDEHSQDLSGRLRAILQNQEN

inhibition, inactive:
COc1ccc2c(c1)C(=O)Nc1cc(Cl)ccc1N2 -7.65%, CC(C)CCNC(=O)C1CCC(CNc2c(N3CCC(C)CC3)c(=O)c2=O)CC1 (stereo not given) -1.82%, COC(=O)c1ccc2c(=O)n(CCN3CCOCC3)c(SCC(=O)Nc3cccc(OC)c3)nc2c1 -3.78%, C/C(=C(\C#N)C(=O)NCCCN1CCOCC1)N(C)C -7.59%, O=C(Nc1ccc(-c2ccc3nncn3n2)cc1)C1CCCCC1 -1.63%, COCCn1c(CN2CCC(Cc3ccccc3)CC2)nc2c1c(=O)n(C)c(=O)n2C -4.86%, COc1cc(C2/C(=C(\O)c3ccc4c(c3)CC(C)O4)C(=O)C(=O)N2Cc2ccco2)ccc1O (stereo not given) -3.83%, COc1ccc(-c2nc(SCC(=O)N3CCCC3)n[nH]2)cc1 -17.7%, Cc1ccccc1-n1cc(CNC(=O)C2CCC(=O)N(C3CC3)C2)cn1 (stereo not given) -4.71%, CCC(C)NC(=O)C1c2ccccc2Oc2ccccc21 (stereo not given) -4.18%, Cn1c(=O)c2c(SCC(=O)NCC3CCCO3)nc(CC(C)(C)C)nc2n(C)c1=O (stereo not given) -3.25%, O=C(CSc1nc2[nH]ncc2c(=O)[nH]1)Nc1ccc(F)cc1 -9.68%, Cc1ccccc1N1CC(C(=O)Nc2ccc3c(c2)OCO3)CC1=O (stereo not given) -5.81%, CCOC(=O)C(NC(C)=O)C(=O)Nc1ccc(OC)cc1 (stereo not given) -5.93%, O=C(Cc1ccc(Br)cc1)NCCc1ccccc1 -5.45%, O=S(=O)(N/N=C\c1cccn1-c1ccccc1)c1ccc2ccccc2c1 -6.33%, CCOC(=O)C(Sc1ncc(C#N)c(N)n1)C(C)C (stereo not given) 1.62%, COc1ccc(C)cc1NC(=O)CCS(=O)(=O)c1cccc2nonc12 -1.32%, CCOc1ccc(CCNC(=O)COC(=O)c2c(OC)cccc2OC)cc1OCC -6.63%, COc1cccc(CN2CCN(Cc3ccc4cccc(F)c4n3)CC2CCO)c1 (stereo not given) -9.71%, Cc1ccc(S(=O)(=O)CC(=O)Nc2sc(C)c(C)c2C(N)=O)cc1 19.4%, Cc1cc(-c2ccccc2)nc(N2CCC(C(=O)NC34CC5CC(CC(C5)C3)C4)CC2)n1 -9.15%, O=C(CN1CCN(C2CCS(=O)(=O)C2)CC1)N1N=C(c2ccc(Cl)cc2)CC1c1ccco1 (stereo not given) -3.9%, CCC1Sc2ccc(S(=O)(=O)CCC(=O)NCc3cccs3)cc2NC1=O (stereo not given) -2.6%, CSCCC(NS(=O)(=O)c1ccc(C)cc1)C(=O)NCCc1c[nH]c2ccccc12 (stereo not given) -1.39%, CCOC(=O)C1=C(c2ccccc2)NC(=O)NC1c1cc(OCC)c(O)c([N+](=O)[O-])c1 (stereo not given) -2.96%, COc1cc(OC)c(NC(=O)C2CCCN2C(=O)OCc2ccccc2)cc1Cl (stereo not given) -7.18%, COC(=O)c1sccc1NC(=O)CC1C(=O)NCCN1C(=O)Nc1ccc(F)cc1F (stereo not given) -4.83%, CC(=O)c1c(C)[nH]c(=S)c(C#N)c1-c1ccc(F)cc1 5.87%, CN(c1ccccc1)S(=O)(=O)c1ccc(Cl)c(C(=O)NCCc2c[nH]c3ccccc23)c1 -7.53%, CC(C)(C)NC(=O)Cn1cnc([N+](=O)[O-])n1 -1.06%, Cc1ccc(Sc2ccncc2S(N)(=O)=O)cc1 -12.3%, COC(=O)c1cccc(N2C(=O)C3C4C=CC(CC4)C3C2=O)c1 (stereo not given) -6.25%, Cc1ccc(S(=O)(=O)N2CCN(S(=O)(=O)N3CCOCC3)CC2)cc1 -5.83%, CCn1c(CNS(=O)(=O)c2ccc(Cl)cc2)n[nH]c1=S 30.3%, CCC(=O)Nc1ccc(C(=O)Nc2cc(C)on2)cc1 2.01%, O=c1[nH]c(=S)[nH]c2[nH]c(=S)[nH]c12 93.2%, CCN(CC)S(=O)(=O)c1cccc(-c2n[nH]c(=S)n2/N=C/c2ccc(C(=O)OC)cc2)c1 -5.7%, N#Cc1ccccc1-n1c(N)c(C(=O)N2CCCC2)sc1=S 25.4%, COc1ccc(O)c(C(=O)c2cnc3c(c2)c(-c2ccc(F)cc2)c(C#N)c(=O)n3C)c1 -3.05%, O=C(CSc1nccc(=O)[nH]1)Nc1ccc(N2CCOCC2)c(Cl)c1 1.54%, Cc1ccc(C)c(S(=O)(=O)Nc2cc(C)on2)c1 -6.75%, COCCN1C(=O)C(=O)/C(=C(/O)c2ccc(S(=O)(=O)N3CCOCC3)cc2)C1c1ccc(O)c(OC)c1 (stereo not given) -1.29%, COc1ccccc1OCC(=O)Nc1c2c(nn1-c1ccc(F)cc1)CS(=O)(=O)C2 -3.56%, Cc1ccc([N+](=O)[O-])c(OCCCNCC(C)O)c1 (stereo not given) -8.53%, CNC(=O)c1sc(Nc2ccc(OCc3ccccc3)cc2)nc1C -1.98%, CCC(=O)Nc1ccccc1C(=O)N1CCN(Cc2ccccc2)CC1 -6.48%, COc1ccc(CNC(=O)C(=O)N2CCC3(CC2)OCCN3S(=O)(=O)c2ccc(C)cc2)cc1 -5.73%

inhibition, active:
Cc1noc(C)c1CSc1nc2cc(S(=O)(=O)N3CCOCC3)ccc2o1 45.8%, Cc1cc(C)c2c(-c3ccc(F)cc3)c(C#N)c(=O)n(C)c2n1 53.9%, CC1=C/C(=N\OS(=O)(=O)c2ccccc2)C=CC1=O 71.9%, CCn1c(CN2C(=O)CSc3ccccc32)n[nH]c1=S 43.9%, COc1ccccc1-n1c(-c2cc(-c3ccco3)[nH]n2)n[nH]c1=S 66.2%, COC(=O)c1cccc(-n2[nH]nnc2=S)c1 59%, Fc1ccccc1/C=N/n1c(-c2cccnc2)n[nH]c1=S 47.1%, CCC(CC)c1nnc(NC(=O)C2CCN(C(=O)c3ccco3)CC2)s1 43.5%, CC(=O)N(C1=C(Cl)C(=O)c2ccccc2C1=O)c1ccc(C(=O)O)cc1 89.2%, Cc1ccc(C(=O)c2c(NC(=O)c3ccccc3)sc(C)c2C)cc1 43.3%, Cc1ccc(NC(=O)c2sc3nc(N)c(C#N)cc3c2N)cc1 53.5%, CCOc1ccc(NC(=O)Nc2cc(C)on2)cc1 65.3%
